Reference: PubChem BioAssay (Tox21)
“And” between values parts separate entries of the source, which are not always exact repeats. Identical values can stand only once. Results filed as inconclusive are left out. Where a call stands in place of a potency, no number is given. The source made the active and inactive calls. Unless noted, calls follow the shape of the dose curve; as a rule, active = well fitted curve in the direction sought with a large enough effect in the repeat runs; inconclusive = weak or mixed curves; inactive = no such curve, though single readings can be large; an effect the other way counts as inactive or inconclusive.

Assays:
[1] = qHTS assay to identify small molecule agonists of the RXR signaling pathway - cell viability counter screen (AID 1159529); also: nearly all actives have a fitted effect of over 50% in size; also: potency is read from the fitted curve at half-maximal effect
Procedure, shortened: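 Cell viability is measured by CellTiter-Glo luminescence, 30 min at room temperature, in wells already read for beta-lactamase. Engineered HEK 293T cells (RXR-alpha-UAS-bla) are dosed 16 hr at 37 C. Tetraoctyl ammonium bromide serves as positive control.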

[2] = qHTS assay to identify small molecule antagonists of the retinoid acid receptor (RAR) signaling pathway - cell viability counter screen (AID 1159551); also: nearly all actives have a fitted effect of over 35% in size; also: potency is read from the fitted curve at half-maximal effect
Procedure, shortened: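 C3RL4 RARE-luciferase cells, 1,000/well, incubated overnight, then dosed with compound plus 1 uM retinol (final). After 6 hr at 37 C, viability read by CellTiter-Glo ATP luminescence following 30 min at room temperature.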

[3] = biological target: Luciferin 4-monooxygenase (Photinus pyralis) (UniProt P08659); assay: qHTS assay to identify small molecule inhibitors of firefly luciferase (AID 1224835); also: nearly all actives have a fitted effect of over 25% in size; also: potency is read from the fitted curve at half-maximal effect
Procedure, shortened: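 Inhibition of purified Photinus luciferase is measured by luminescence. Substrate levels (D-luciferin, ATP) sit at their KM values. Each compound is tested in a concentration series.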

[4] = qHTS assay to identify small molecule agonists of the constitutive androstane receptor (CAR) signaling pathway - cell viability counter screen (AID 1224836); also: nearly all actives have a fitted effect of over 45% in size; also: potency is read from the fitted curve at half-maximal effect
Procedure, shortened: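 Counter screen multiplexed with the CAR reporter readout: HepG2 cells co-transfected with hCAR and the CYP2B6-2.2kb construct receive a 15-concentration compound series and 0.75 uM PK11195 (final), then CellTiter-Fluor fluorescence is read after 23 h.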

[5] = qHTS assay to identify small molecule antagonists of the constitutive androstane receptor (CAR) signaling pathway - cell viability counter screen (AID 1224837); also: nearly all actives have a fitted effect of over 45% in size; also: potency is read from the fitted curve at half-maximal effect
Procedure, shortened: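 HepG2 cells stably carrying hCAR and CYP2B6-2.2kb reporter, stimulated with 50 nM CITCO and compounds at 15 concentrations for 23 h at 37 C. Viability measured by CellTiter-Fluor fluorescence.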

[6] = qHTS assay to identify small molecule antagonists of the estrogen related receptor signaling pathway with the pleiotropic PPARgamma coactivator (PGC) from Tox21 10K library - cell viability counter screen (AID 1224840; active = well fitted cell-killing curve with a large enough effect in the repeat runs, not every such curve was filed as active; also: nearly all actives have a fitted effect of over 40% in size; also: potency is read from the fitted curve at half-maximal effect)
Procedure, shortened: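 PGC/ERR cells (2,000/well) plated 6 h, then compound-treated for 17.5 h at 37 C. Viability measured by CellTiter-Fluor fluorescence after 30 min at 37 C, multiplexed with the pathway assay.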

[7] = biological target: Thyrotropin receptor (Homo sapiens) (UniProt P16473); assay: qHTS assay to identify small molecule agonists of the thyroid stimulating hormone receptor (TSHR) signaling pathway (AID 1224843; calls by dose curve; also: nearly all actives have a fitted effect of over 45% in size; also: potency is read from the fitted curve at half-maximal effect)
Procedure, shortened: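 HEK293 cells stably bearing the thyrotropin receptor were plated at 800 cells/well and challenged with compound (30 min, RT). Accumulated cAMP was quantified via cAMP-d2 competing for cryptate-tagged antibody.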

[8] = qHTS assay to identify small molecule antagonists of the retinoic acid receptor (RAR) signaling pathway (AID 1159552; also: nearly all actives have a fitted effect of over 50% in size)
Procedure, shortened: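 Quantitative HTS in C3RL4 RARE-luciferase reporter cells. Compounds were added with 1 uM (final) retinol; luminescence was read after 6 hr.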

[9] = qHTS assay to identify small molecule agonists of the retinoic acid receptor (RAR) signaling pathway (AID 1159553)
Procedure, shortened: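 C3RL4 RARE-luciferase cells were seeded at 1,000/well and grown overnight at 37 C, then exposed to compounds for 6 hr at 37 C, 5% CO2. Luciferase reagent was added and luminescence was read after 30 min at room temperature.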

[10] = qHTS assay to identify small molecule antagonists of the estrogen related receptor (ERR) signaling pathway from Tox21 library - cell viability counter screen (AID 1224834); also: nearly all actives have a fitted effect of over 30% in size; also: potency is read from the fitted curve at half-maximal effect
Procedure, shortened: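 ERR reporter cells, 2,000 per well, rested 6 h, then exposed to compound in DMSO for 17.5 hours at 37 C. Viability read as fluorescence after 30 min with CellTiter-Fluor.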

[11] = biological target: Nuclear receptor subfamily 1 group I member 3 (Homo sapiens) (UniProt Q14994); assay: qHTS assay to identify small molecule agonists of the constitutive androstane receptor (CAR) signaling pathway (AID 1224839); also: nearly all actives have a fitted effect of over 15% in size; also: potency is read from the fitted curve at half-maximal effect
Procedure, shortened: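 A 15-concentration quantitative screen uses HepG2 cells co-transfected stably with human CAR and CYP2B6-2.2kb reporter. Treatment lasts 24 h with 0.75 uM PK11195 final present; ONE-Glo luminescence is the signal.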

[12] = qHTS assay to identify small molecule antagonists of the estrogen related receptor signaling pathway with the pleiotropic PPARgamma coactivator (PGC) from Tox21 10K library (AID 1224841; call rule not given here; also: series mostly up to about 92 µM; actives are mostly falling curves and most rising ones were filed inactive; nearly all actives have a fitted effect of over 50% in size)
Procedure, shortened: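 PGC/ERR cell line, 2,000 cells/well, pre-incubated 6 hours at 37 C, then exposed to compounds for 18 hours at 37 C; luciferase read with One-Glo luminescence after 30 min at room temperature.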

[13] = qHTS assay to identify small molecule agonists of the estrogen related receptor signaling pathway with the pleiotropic PPARgamma coactivator (PGC) from Tox21 10K library (AID 1224842); also: nearly all actives have a fitted effect of over 15% in size
Procedure, shortened: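 Luminescence from One-Glo (30 min, room temperature) measured after PGC/ERR cells had 18 h at 37 C with pinned compound (23 nL in DMSO). Cells had been seeded at 2,000 per well and pre-incubated 6 h.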

[14] = biological target: Nuclear receptor subfamily 1 group I member 3 (Homo sapiens) (UniProt Q14994); assay: qHTS assay to identify small molecule antagonists of the constitutive androstane receptor (CAR) signaling pathway (AID 1224838); also: nearly all actives have a fitted effect of over 40% in size; also: potency is read from the fitted curve at half-maximal effect
Procedure, shortened: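 HepG2 cells stably carrying hCAR and a CYP2B6-2.2kb luciferase reporter, seeded 4 hrs before compound (15 concentrations). Stimulated with 50 nM CITCO for 24 hr at 37 C. ONE-Glo luminescence read after 30 min at room temperature.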

[15] = qHTS assay to identify small molecule antagonists of the estrogen related receptor signaling pathway with the pleiotropic PPARgamma coactivator (PGC) cell viability counter screen (AID 1224822; also: series mostly up to about 46 µM)
Procedure, shortened: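 PGC/ERR cells rested 6 h, then compound-treated 17.5 h at 37 C. CellTiter-Fluor added for 30 min at 37 C, viability measured by fluorescence intensity.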

Thyrotropin receptor (Homo sapiens), sequence (P16473 whole entry, looked up): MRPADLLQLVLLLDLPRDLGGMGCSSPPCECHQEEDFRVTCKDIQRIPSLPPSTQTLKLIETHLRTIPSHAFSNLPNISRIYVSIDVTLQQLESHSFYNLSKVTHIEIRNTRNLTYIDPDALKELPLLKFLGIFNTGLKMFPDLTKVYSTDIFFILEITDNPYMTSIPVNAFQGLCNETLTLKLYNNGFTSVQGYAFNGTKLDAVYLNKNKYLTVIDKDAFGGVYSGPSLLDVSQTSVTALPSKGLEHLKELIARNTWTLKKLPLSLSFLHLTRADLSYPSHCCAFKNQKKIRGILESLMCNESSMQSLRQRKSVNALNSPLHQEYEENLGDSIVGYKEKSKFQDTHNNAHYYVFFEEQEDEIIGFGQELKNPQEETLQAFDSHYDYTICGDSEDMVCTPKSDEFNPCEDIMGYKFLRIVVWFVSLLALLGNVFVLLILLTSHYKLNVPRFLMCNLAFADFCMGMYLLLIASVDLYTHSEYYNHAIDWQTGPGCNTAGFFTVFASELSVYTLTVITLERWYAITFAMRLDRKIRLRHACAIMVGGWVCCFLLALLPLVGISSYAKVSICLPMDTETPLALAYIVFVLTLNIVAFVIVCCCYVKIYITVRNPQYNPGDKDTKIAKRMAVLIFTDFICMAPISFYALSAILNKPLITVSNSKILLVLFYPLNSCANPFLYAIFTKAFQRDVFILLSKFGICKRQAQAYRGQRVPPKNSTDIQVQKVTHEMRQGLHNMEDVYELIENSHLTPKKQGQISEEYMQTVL
Nuclear receptor subfamily 1 group I member 3 (Homo sapiens), sequence (Q14994 whole entry, looked up): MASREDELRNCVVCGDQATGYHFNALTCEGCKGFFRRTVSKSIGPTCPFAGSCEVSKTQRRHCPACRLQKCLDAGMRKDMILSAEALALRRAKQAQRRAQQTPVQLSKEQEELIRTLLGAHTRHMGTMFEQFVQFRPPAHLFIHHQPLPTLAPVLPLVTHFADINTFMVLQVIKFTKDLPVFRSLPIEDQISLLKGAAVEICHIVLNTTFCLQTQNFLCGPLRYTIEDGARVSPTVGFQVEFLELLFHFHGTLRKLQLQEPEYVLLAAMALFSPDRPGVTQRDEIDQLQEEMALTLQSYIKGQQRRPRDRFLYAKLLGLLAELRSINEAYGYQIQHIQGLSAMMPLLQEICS
Luciferin 4-monooxygenase (Photinus pyralis), sequence (P08659 whole entry, looked up): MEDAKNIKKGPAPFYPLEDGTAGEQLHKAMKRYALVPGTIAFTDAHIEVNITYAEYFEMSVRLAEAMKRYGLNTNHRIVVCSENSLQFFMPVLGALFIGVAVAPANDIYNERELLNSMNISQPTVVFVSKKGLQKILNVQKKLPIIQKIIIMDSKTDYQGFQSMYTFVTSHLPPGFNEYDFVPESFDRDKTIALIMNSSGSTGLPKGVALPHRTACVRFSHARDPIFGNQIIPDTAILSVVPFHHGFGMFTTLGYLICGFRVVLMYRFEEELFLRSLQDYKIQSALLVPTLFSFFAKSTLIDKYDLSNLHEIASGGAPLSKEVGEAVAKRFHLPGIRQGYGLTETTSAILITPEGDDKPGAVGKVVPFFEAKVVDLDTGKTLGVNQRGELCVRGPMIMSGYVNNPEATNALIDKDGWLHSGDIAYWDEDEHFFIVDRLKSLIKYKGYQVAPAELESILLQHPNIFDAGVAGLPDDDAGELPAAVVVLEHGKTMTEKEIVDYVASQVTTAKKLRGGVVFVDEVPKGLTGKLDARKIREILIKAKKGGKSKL

CC1(C)S[C@@H]2[C@H](NC(=O)[C@H](N)c3ccccc3)C(=O)N2[C@H]1C(=O)O
Potency [1]: inactive
Potency [2]: inactive
Potency [3]: inactive
Potency [4]: inactive
Potency [5]: inactive
Potency [6]: inactive
Potency [7]: inactive

CCOC(N)=O
Potency [1]: inactive
Potency [2]: inactive
Potency [3]: inactive
Potency [4]: inactive
Potency [5]: inactive
Potency [6]: inactive
Potency [7]: inactive

NC(=O)n1c(O)c(C(=O)c2cccs2)c2cc(Cl)ccc21
Potency [2]: inactive
Potency [8]: inactive
Potency [9]: inactive
Potency [10]: 23.7 µM (active)
Potency [3]: 30.9 µM (active)
Potency [11]: 13.3 µM (active)
Potency [7]: inactive

Cc1cc(=O)oc2cc(O)ccc12
Potency [1]: inactive
Potency [2]: inactive
Potency [3]: inactive
Potency [4]: inactive
Potency [5]: inactive
Potency [11]: inactive
Potency [6]: inactive
Potency [7]: inactive

CCCCC(CC)C(=O)O (stereo not given)
Potency [1]: inactive
Potency [2]: inactive
Potency [10]: inactive
Potency [3]: inactive
Potency [4]: inactive
Potency [5]: inactive
Potency [6]: inactive
Potency [7]: inactive

Cc1ncc([N+](=O)[O-])n1C
Potency [1]: inactive
Potency [2]: inactive
Potency [3]: inactive
Potency [4]: inactive
Potency [5]: inactive
Potency [11]: inactive
Potency [6]: inactive
Potency [12]: inactive
Potency [13]: inactive
Potency [7]: inactive

CCc1nc(N)nc(N)c1-c1ccc(Cl)cc1
Potency [2]: inactive
Potency [3]: inactive
Potency [4]: inactive
Potency [5]: inactive
Potency [14]: 1.75 µM (active) and 3.06 µM (active)
Potency [11]: inactive
Potency [6]: inactive

Cc1ccc(S(=O)(=O)O)cc1
Potency [1]: inactive
Potency [2]: inactive
Potency [4]: inactive
Potency [5]: inactive
Potency [6]: inactive

CCCCCCCCCCCC[N+](C)(C)Cc1ccccc1
Potency [1]: 6.78 µM (active) and 8.43 µM (active) and 1.69 µM (active)
Potency [2]: 60 µM (active) and 74.5 µM (active)
Potency [3]: inactive
Potency [4]: 47.6 µM (active) and 59.2 µM (active) and 29.8 µM (active)
Potency [5]: 47.6 µM (active) and 23.7 µM (active)
Potency [14]: 83.6 µM (active) and 29.8 µM (active)
Potency [11]: inactive
Potency [6]: 60 µM (active) and 41.9 µM (active)
Potency [7]: 30 µM (active) and 37.4 µM (active)

O=C1O[C@H]([C@@H](O)CO)C(O)=C1O
Potency [1]: inactive
Potency [2]: inactive
Potency [3]: inactive
Potency [4]: inactive
Potency [5]: inactive
Potency [14]: inactive
Potency [11]: inactive
Potency [6]: inactive
Potency [7]: inactive

CCOc1ccc(NC(C)=O)cc1
Potency [1]: inactive
Potency [2]: inactive
Potency [10]: inactive
Potency [3]: inactive
Potency [4]: inactive
Potency [5]: inactive
Potency [6]: inactive
Potency [12]: inactive
Potency [13]: inactive
Potency [7]: inactive

CC(=O)CC(c1ccccc1)c1c(O)c2ccccc2oc1=O (stereo not given)
Potency [1]: inactive
Potency [2]: inactive
Potency [4]: inactive
Potency [5]: inactive
Potency [6]: inactive

CC(=O)CCC(=O)O
Potency [1]: inactive
Potency [2]: inactive
Potency [3]: inactive
Potency [4]: inactive
Potency [5]: inactive
Potency [11]: inactive
Potency [6]: inactive
Potency [7]: inactive

Nc1ccc([N+](=O)[O-])cc1O
Potency [9]: inactive
Potency [15]: inactive
Potency [6]: 30.6 µM (active)

OC[C@H]1O[C@H](O[C@]2(CCl)O[C@H](CCl)[C@@H](O)[C@@H]2O)[C@H](O)[C@@H](O)[C@H]1Cl
Potency [1]: inactive
Potency [2]: inactive
Potency [3]: inactive
Potency [4]: inactive
Potency [5]: inactive
Potency [6]: inactive
Potency [7]: inactive
